About 79,000 compounds went through this panel and 15% of them were active in at least one assay; those are over-represented in the sample as a whole. Calls of active or inactive are those of the source. Cut-off read from the data, not from the text of the source: active = growth inhibition above about 70%; inactive = the rest.
Key:
[1] = NCI Yeast Anticancer Drug Screen. Data for the rad52 strain (AID 147);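 note: 0% = growth of vehicle-treated control cultures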; conditions: S. cerevisiae rad52 mutant growth inhibition, stronger effect = higher value
Outline: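 Measured: yeast growth inhibition. System: strain with a defined DNA damage repair alteration. Reference: vehicle-treated control cultures.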

[2] = NCI Yeast Anticancer Drug Screen. Data for the wt1 strain (AID 149);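 note: 0% = growth of vehicle-treated wt1 cultures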; conditions: S. cerevisiae wt1 strain (SPY 50644) growth inhibition, stronger effect = higher value
Outline: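 Each compound is tested on wt1 yeast and the loss of growth versus vehicle gives the inhibition value.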

[3] = NCI Yeast Anticancer Drug Screen. Data for the mgt1 strain (AID 153); conditions: S. cerevisiae mgt1 mutant growth inhibition, stronger effect = higher value
Outline: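 After exposure of the mgt1 yeast mutant to compound, growth was measured and reported as inhibition compared with vehicle controls.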

[4] = NCI Yeast Anticancer Drug Screen. Data for the rad50 strain (AID 155);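 note: 0% = growth of vehicle-only cultures of the same strain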; conditions: S. cerevisiae rad50 strain growth inhibition, stronger effect = higher value
Outline: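 Vehicle-treated cultures provide the reference for the growth inhibition reported for compound-exposed, repair-deficient yeast.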

[5] = NCI Yeast Anticancer Drug Screen. Data for the mec2-1 strain (AID 157); conditions: S. cerevisiae mec2-1 strain, stronger effect = higher value
Outline: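 Test agents were screened against the mec2-1 yeast strain, with defined DNA repair or cell cycle alteration. Growth was scored as inhibition against vehicle-only controls.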

[6] = NCI Yeast Anticancer Drug Screen. Data for the rad14 strain (AID 159);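 note: 0% = growth of vehicle-treated control cultures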; conditions: S. cerevisiae rad14 strain growth inhibition, stronger effect = higher value
Outline: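 Inhibition of growth is reported for a repair-deficient yeast mutant following compound treatment, calculated relative to cultures that received vehicle.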

[7] = NCI Yeast Anticancer Drug Screen. Data for the sgs1 mgt1 strain (AID 161);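 note: 0% = growth of cultures given vehicle only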; conditions: S. cerevisiae sgs1 mgt1 strain, stronger effect = higher value
Outline: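 Inhibition of yeast growth, normalised to vehicle-treated controls, is reported for a strain bearing genetic alterations in DNA damage repair.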

[8] = NCI Yeast Anticancer Drug Screen. Data for the CLN2oe strain (AID 163);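 note: 0% = growth of vehicle-only control cultures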; conditions: S. cerevisiae CLN2oe strain, stronger effect = higher value
Outline: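 Here, growth inhibition in a cell-cycle-altered yeast strain after compound exposure was quantified against vehicle control growth.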

[9] = NCI Yeast Anticancer Drug Screen. Data for the cln2 rad14 strain (AID 165);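 note: 0% = growth equal to vehicle treated cultures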; conditions: S. cerevisiae cln2 rad14 strain, stronger effect = higher value
Outline: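 Growth of compound-exposed yeast (cln2 rad14 genotype) measured and expressed as inhibition relative to vehicle.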

[10] = NCI Yeast Anticancer Drug Screen. Data for the bub3 strain (AID 167); conditions: S. cerevisiae bub3 mutant strain, stronger effect = higher value
Outline: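 Mutant yeast screening strain plus compound; vehicle-treated cultures serve as the 0% inhibition reference.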

[11] = NCI Yeast Anticancer Drug Screen. Data for the wt2 strain (AID 169); conditions: S. cerevisiae wt2 strain growth inhibition, stronger effect = higher value
Outline: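 Genetically defined yeast strains from a DNA-repair/cell-cycle panel were used. Compound-exposed yeast growth was measured, and the inhibition was calculated relative to vehicle treatment.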

[12] = NCI Yeast Anticancer Drug Screen. Data for the mlh1 strain (AID 171);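 note: 0% = growth of vehicle-treated control cultures of the same strain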; conditions: S. cerevisiae mlh1 strain growth inhibition, stronger effect = higher value
Outline: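 Here the genetically defined yeast mutant is grown with each compound, and the extent to which its growth falls below that of vehicle-exposed cells is reported.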

[13] = NCI Yeast Anticancer Drug Screen. Data for the sgs1 strain (AID 173);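 note: 0% = growth of vehicle-only control cultures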; conditions: S. cerevisiae sgs1 mutant, stronger effect = higher value
Outline: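 Relative growth inhibition, referenced to vehicle, was determined in a yeast strain with a defined alteration affecting DNA damage repair or cell cycle control after compound exposure.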

[14] = NCI Yeast Anticancer Drug Screen. Data for the mlh1 rad18 strain (AID 175); conditions: S. cerevisiae mlh1 rad18 strain growth inhibition, stronger effect = higher value
Outline: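 In this whole-cell yeast screen, a strain with altered DNA damage repair is challenged with compound, and its growth is measured against matched vehicle-treated controls.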

[15] = NCI Yeast Anticancer Drug Screen. Data for the rad18 strain (AID 177); conditions: S. cerevisiae rad18 mutant growth inhibition, stronger effect = higher value
Outline: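 Screen uses a yeast strain with a defined lesion in DNA damage repair; compound effect is read as loss of growth compared to untreated vehicle cultures.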

[16] = NCI Yeast Anticancer Drug Screen. Data for the rad50EPP+ strain (AID 151);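 note: 0% = growth of vehicle-treated control cultures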; conditions: S. cerevisiae rad50 mutant strain, stronger effect = higher value
Outline: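 One strain with a rad50 alteration (rad50EPP+) was compound-treated, its growth then compared to that of vehicle controls.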

[17] = at 5.0 µM (retest, dose inferred, filed as 0.5)
[18] = at 50.0 µM (retest, dose inferred, filed as 5.0)

Measured: growth inhibition

COc1ccc2ccc3ccccc3c2c1C=O
active: [2]; at 100.0 µM 93% | [3]; at 100.0 µM 74% | [4]; at 100.0 µM 79% | [5]; at 100.0 µM 96% | [6]; at 100.0 µM 83% | [8]; at 100.0 µM 81% | [10]; at 100.0 µM 76% | [11]; at 100.0 µM 77% | [14]; [18] 89% | [15]; at 100.0 µM 83%
inactive: [1]; at 1.2 µM -5% | [1]; at 3.7 µM -5% | [1]; at 11.0 µM -3% | [1]; at 33.0 µM 0% | [1]; at 100.0 µM 63% | [2]; at 1.2 µM -3% | [2]; at 3.7 µM -5% | [2]; at 11.0 µM -5% | [2]; at 33.0 µM -4% | [3]; at 1.2 µM -7% | [3]; at 3.7 µM -6% | [3]; at 11.0 µM -7% | [3]; at 33.0 µM -5% | [4]; at 1.2 µM 0% | [4]; at 3.7 µM 23% | [4]; [17] 9% | [4]; at 11.0 µM 28% | [4]; at 33.0 µM 6% | [4]; [18] 64% | [4]; at 50.0 µM 49% | [5]; at 1.2 µM -6% | [5]; at 3.7 µM -6% | [5]; [17] 9% | [5]; at 11.0 µM -6% | [5]; at 33.0 µM 0% | [5]; [18] 50% | [5]; at 50.0 µM 13.2% | [6]; at 1.2 µM 3% | [6]; at 3.7 µM 5% | [6]; at 11.0 µM 5% | [6]; at 33.0 µM 14% | [7]; [17] 7% | [7]; [18] 68% | [7]; at 50.0 µM 55.8% | [8]; at 1.2 µM -6% | [8]; at 3.7 µM -6% | [8]; at 11.0 µM -2% | [8]; at 33.0 µM -2% | [9]; [17] 15% | [9]; [18] 16% | [9]; at 50.0 µM 17.6% | [10]; at 1.2 µM -2% | [10]; at 3.7 µM 0% | [10]; [17] 5% | [10]; at 11.0 µM -5% | [10]; at 33.0 µM -2% | [10]; [18] 11% | [10]; at 50.0 µM -11.7% | [11]; at 1.2 µM -3% | [11]; at 3.7 µM 4% | [11]; at 11.0 µM -4% | [11]; at 33.0 µM -4% | [12]; at 1.2 µM -6% | [12]; at 3.7 µM -5% | [12]; at 11.0 µM -5% | [12]; at 33.0 µM -6% | [12]; at 100.0 µM 29% | [13]; at 1.2 µM -4% | [13]; at 3.7 µM -1% | [13]; at 11.0 µM 4% | [13]; at 33.0 µM 10% | [13]; at 100.0 µM 50% | [14]; [17] 14% | [14]; at 50.0 µM 57.1% | [15]; at 1.2 µM -2% | [15]; at 3.7 µM 2% | [15]; at 11.0 µM 3% | [15]; at 33.0 µM 9%

CCC[CH2][Ge]([CH2]CCC)([CH2]CCC)[O]C(=O)C(OC)c1ccccc1 (stereo unspecified)
inactive: [1]; at 1.2 µM 0% | [1]; at 3.7 µM 6% | [1]; at 11.0 µM 25% | [1]; at 33.0 µM 66% | [16]; at 1.2 µM -2% | [16]; at 3.7 µM 3% | [16]; at 11.0 µM 6% | [16]; at 33.0 µM 16% | [16]; at 100.0 µM 34% | [3]; at 1.2 µM -2% | [3]; at 3.7 µM -1% | [3]; at 11.0 µM 1% | [3]; at 33.0 µM 58% | [4]; at 1.2 µM 2% | [4]; at 3.7 µM 8% | [4]; [17] 60% | [4]; at 11.0 µM -2% | [4]; at 33.0 µM 64% | [4]; [18] 60% | [4]; at 50.0 µM 69.9% | [5]; at 1.2 µM -1% | [5]; at 3.7 µM -1% | [5]; [17] 57% | [5]; at 11.0 µM 7% | [5]; at 33.0 µM 34% | [5]; [18] 57% | [6]; at 1.2 µM -2% | [6]; at 3.7 µM -7% | [6]; at 11.0 µM -10% | [6]; at 33.0 µM 26% | [7]; [17] 59% | [7]; [18] 59% | [8]; at 1.2 µM -6% | [8]; at 3.7 µM 1% | [8]; at 11.0 µM 6% | [8]; at 33.0 µM 41% | [9]; [17] 18% | [9]; [18] 18% | [9]; at 50.0 µM 66.5% | [10]; at 1.2 µM -6% | [10]; at 3.7 µM -4% | [10]; [17] 10% | [10]; at 11.0 µM 12% | [10]; at 33.0 µM 54% | [10]; [18] 10% | [11]; at 1.2 µM -3% | [11]; at 3.7 µM -4% | [11]; at 11.0 µM 0% | [11]; at 33.0 µM 48% | [12]; at 1.2 µM -4% | [12]; at 3.7 µM -5% | [12]; at 11.0 µM -1% | [12]; at 33.0 µM 60% | [13]; at 1.2 µM -1% | [13]; at 3.7 µM 1% | [13]; at 11.0 µM 11% | [14]; [17] 39% | [14]; [18] 39% | [15]; at 1.2 µM 5% | [15]; at 3.7 µM 4% | [15]; at 11.0 µM 22%
active: [1]; at 100.0 µM 98% | [3]; at 100.0 µM 99% | [4]; at 100.0 µM 98% | [5]; at 50.0 µM 75.5% | [5]; at 100.0 µM 98% | [6]; at 100.0 µM 95% | [7]; at 50.0 µM 82.8% | [8]; at 100.0 µM 98% | [10]; at 50.0 µM 76% | [10]; at 100.0 µM 97% | [11]; at 100.0 µM 98% | [12]; at 100.0 µM 98% | [13]; at 33.0 µM 71% | [13]; at 100.0 µM 94% | [14]; at 50.0 µM 78% | [15]; at 33.0 µM 80% | [15]; at 100.0 µM 98%

Source: PubChem BioAssay (NCI)
